The list is not random: actives were taken first. Their share in the collection is about 3.6%.
TGFb inhibitor = inhibitors of TGF-b signaling; HepG2 CAGA-GFP TGF-b/SMAD3 reporter, GFP fluorescence, 18 h; TGF-beta stimulated, 500 pg/mL final; Potency, µM (doses to about 46.1 µM), without a hit: at the top dose activity, negative = inhibition, usual class: inhibitors; 410,000 tested, 1.2% active; also: % is scaled to controls: 0 for no effect and ±100 for the full control effect; nearly all actives have a fitted effect of over 65% in size
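Inhibition was scored as loss of TGF-beta-induced (500 pg/mL final, 18 hours, 37 degrees C) GFP in HEPG2 cells carrying a CAGA-GFP reporter, in DMEM with 1% FBS. Well GFP was summed per cell; Activity was normalised to unstimulated and stimulated DMSO wells, then concentration-response fitting.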
Nrf2 ARE act = activates Nrf2 signaling | AREc32 ARE-luciferase reporter (MCF7-derived line), luminescence, 24 h | 410,000 tested, 0.31% active | AID 624171 | Potency, µM (highest dose often 46.1 µM), for inactives: at the top dose activation, hits mostly activators; also: % of control where 0% means no effect; nearly all actives have a fitted effect of over 65% in size
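Nrf2 activation is followed as ARE-luciferase induction in the AREc32 line after one day of compound treatment; luminescence is read with Steady-Glo.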
Nrf2 block = blocks Nrf2 signaling | A549 ARE-Fluc reporter, luciferase luminescence, 18-24 h | Potency, µM (titrated, usually from 46 µM), without a hit: at the top dose activity change, negative = inhibition, usual class: inhibitors | 360,000 tested, 2.1% active; also: % is scaled to controls: 0 for no effect and ±100 for the full control effect; nearly all actives have a fitted effect of over 60% in size
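Quantitative HTS in A549 cells stably bearing an antioxidant response element-firefly luciferase construct. Inhibition of Nrf2-driven transcription was scored by luminescence after 18-24 h of compound exposure at 37 °C.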
A549 viability = kills or reduces viability of A549 cells in Nrf2 counter-screen; A549 ARE-Fluc cells, CellTiter-Fluor viability, 18-24 h; Potency, µM (doses to about 46 µM), for inactives: at the highest dose activity change, negative = cytotoxicity, most hits filed as inhibitors; 390,000 tested, 0.16% active; AID 504648; also: % is scaled to controls: 0 for no effect and ±100 for the full control effect
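A549 ARE-Fluc cells in 5% FBS OPTI-MEM, 5000 cells/well, rested 2 h then exposed to compounds in concentration-response for 18-24 h at 37 °C. Viability by CellTiter-Fluor fluorescence (Ex 405/Em 525) after 30 min; luciferase luminescence (BugLite, 15 min, RT) read afterwards.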
HepG2 tox = kills HepG2 cells in TGF-b inhibitor counter-screen; 410,000 tested, 0.76% active; HepG2 CAGA-GFP viability, ATP luminescence, 18 h; Potency, µM (series often up to 46.1 µM), inactives show top-dose activity change, negative = cytotoxicity, hits mostly cytotoxic
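HepG2 CAGA-GFP cells (1000/well, DMEM with 1% FBS) received compound, then TGF-beta at 500 pg/mL final, and were incubated 18 hours at 37 degrees C. Viability was read by CellTiter-Glo luminescence. Media-only wells were set as complete cell-killing and DMSO as no toxicity.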
An asterisk follows results filed as active; ? = inconclusive; . = no result given; ! = not active in a repeat; [ ] = another dose, or the depositor's remark. Calls follow the shape of the dose curve; as a rule, active = well fitted curve in the direction sought with a large enough effect; inconclusive = small, poorly fitted or top-dose-only effect, or another doubt; inactive = no such curve, though single readings can be large; an effect the other way counts as inactive or inconclusive. Potency is read from the fitted curve at half-maximal effect.

SMILES	TGFb inhibitor	Nrf2 ARE act	Nrf2 block	A549 viability	HepG2 tox
CC(C)NC(=O)Nc1cccc2c1O[C@H](CN(C)C(=O)Nc1ccc(C(F)(F)F)cc1)[C@@H](C)CN([C@H](C)CO)C2=O	-3.8%	-0.4%	-1.4%	-5.2%	-14.9%
CCCCOC(=O)C1=C(C)Nc2ncnn2C1c1cccc(OC)c1 (configuration not stated)	?	0.2%	?	-7.8%	-39.4%
CCc1ccc(-n2c(SCc3ccccc3F)nc3[nH]ncc3c2=O)cc1	?	-1.6%	.	17.4%	-108.9%
FC(F)(F)c1cc(-c2cccs2)nc(-n2cc(Br)cn2)n1	-2.8%	3.16µM*	-28.6%	-6.6%	8.5%
COc1ccccc1NC(=O)C1CCC(CNS(=O)(=O)c2ccc3c(c2)CC(C)N3C(C)=O)CC1 (configuration not stated)	?	-0.2%	18.4µM*	-2.9%	-35.6%
NC(=O)NC(=O)CC1S/C(=N/N=C/c2ccccc2)NC1=O (configuration not stated)	-2.0%	0.1%	-1.1%	-1.4%	-16.9%
COC1CCCN(Cc2cn(C)nc2-c2ccc(Oc3ccccc3)cc2)C1 (configuration not stated)	-3.0%	3.0%	1.3%	1.8%	-17.9%
CC(Nc1nc(-c2ccccc2)nc2ccccc12)c1ccccc1 (configuration not stated)	?	3.6%	?	-4.2%	-27.8%
Nc1nc(SCC(=O)Nc2cccc(C(F)(F)F)c2)n[nH]1	-13.5%	0.7%	18.4µM*	3.7%	0.5%
O=C(CN(C1CCCCC1)S(=O)(=O)c1ccccc1)NCC1CCCO1 (configuration not stated)	6.1%	0.0%	-1.4%	0.4%	-1.3%
COc1cc(C2c3c(oc4ccccc4c3=O)C(=O)N2c2ccc(C)cn2)ccc1O (configuration not stated)	-16.0%	2.6%	5.8%	0.5%	-22.1%
O=C(OCCF)N1CCN(/[N+]([O-])=N/Oc2ccc([N+](=O)[O-])cc2[N+](=O)[O-])CC1	8.91µM*	.	.	.	20µM*
Cc1ccccc1Cn1c(CN2CCC(C(=O)NCc3cccnc3)CC2)cc2ccccc21	15.8µM*	12.2%	.	0.5%	-44.6%
OCc1nc2ccccc2n1Cc1ccc(Cl)cc1	-14.4%	2.1%	-20.0%	4.3%	16.4%
Cn1c(N/N=C/c2cccs2)cc(=O)n(C)c1=O	?	7.94µM*	4.9%	-8.5%	0.0%
COc1cc2nc(NC(=O)c3ccc(F)cc3Cl)sc(=O)c2cc1OC	-10.8%	0.3%	6.51µM*	2.2%	-28.5%
O=C1N(c2ccccc2)C[C@@H]2C[C@@H](c3cccs3)N3CCC[C@@]123	?	-2.5%	-16.0%	-5.6%	-26.0%
CCOC(=O)N1CCN(Cc2nc3cc(NC(=O)CC)ccc3n2C(C)C)CC1	8.91µM*	-1.7%	9.1%	?	-22.7%
O=c1c2ccccc2oc2cc(Br)ccc12	23.4%	?	?	2.0%	2.3%
O=C(NNc1ccccc1)C(=O)NNS(=O)(=O)c1ccc([N+](=O)[O-])cc1	2.2%	0.6%	18.4µM*	-14.8%	10.2%
O=C(/C=C/c1c(F)cccc1Cl)Nc1ccc(S(=O)(=O)Nc2ncccn2)cc1	13.6%	11.6%	6.5%	4.2%	13.8%
COc1ccc(/C=C/C(=O)c2c(O)ccc3c(C)cc(=O)oc23)cc1	?	?	?	-5.6%	-53.5%
O=C(/C=C/c1ccccc1)c1ccc2c(c1)OCCCCO2	-15.0%	17.9%	?	-0.3%	-55.3%
C(=N\Nc1nncc2ccccc12)/c1ccccc1	25.6%	11.2µM*	?	3.7%	-18.0%
COc1ccc2c(CNCCc3cccs3)c(C(=O)O)n(Cc3ccc(F)cc3Cl)c2c1	?	-2.9%	55.0%	-14.4%	17.8µM*
CCOC(=O)c1c(-c2ccccc2)c2cc(OC)ccc2n1CCCN(C)C	?	-2.9%	-12.8%	-9.4%	17.8µM*
CCCCCOc1c(Cl)cc(C(=O)N(Cc2ccc(C)o2)C2CCS(=O)(=O)C2)cc1Cl (configuration not stated)	17.8µM*	9.3%	8.8%	2.6%	-55.4%
Cc1ccc(NS(=O)(=O)c2cc(C(=O)NCCSc3ccc(C)cc3)ccc2C)cc1	?	0.4%	23.1µM*	-21.6%	-8.8%
O=C(CC(=O)c1ccccc1)c1ccccc1	0.6%	14.1µM*	-9.6%	-1.4%	-43.9%

High-throughput results deposited in PubChem BioAssay by National Center for Advancing Translational Sciences (NCATS).
